Test results published in PubChem BioAssay AID1259421 (Broad Institute, 2018).
Where “and” joins values, the source holds several entries; their conditions need not be identical. Identical values can stand only once. Screen size: about 6,400 compounds; about 610 (9.5%) were called active. No stated cut-off is given here; in the data, active means activity change below about -70%; inconclusive means no clear call, values can overlap the other calls; inactive means above that. For the sample, actives were picked, then their nearest neighbours and some compounds at random. More than one record can exist for a structure, and the calls need not agree.

assay: Toxoplasma gondii ME49Luc growth in HeLa cells, luciferase, no IFN-y, primary screen (AID 1259421); details: T. gondii ME49Luc in HeLa, 72 h, stronger effect = lower value, concentration not given here

Row | SMILES | activity change, negative = inhibition
1 | CC(C)N1c2ccccc2C(c2ccc(F)cc2)C1/C=C/C(O)CC(O)CC(=O)O (stereo not given) | -15.2% (inactive)
2 | CC(=O)O[C@@H]1CC[C@@]2(C)C(CC[C@]3(C)C2C(=O)C=C2[C@@H]4[C@@H](C)[C@H](C)CC[C@]4(C)CC[C@]23C)[C@@]1(C)C(=O)O (stereo not given in full) | -14.9% (inactive)
3 | COc1cccc(-c2cc(=O)c3cc(OC)ccc3o2)c1 | 316% (inactive)
4 | C[C@@H]1CC[C@]2(C(=O)O)CC[C@]3(C)C(=CCC4[C@@]5(C)CC[C@H](O)C(C)(C)C5CC[C@]43C)C2[C@H]1C (stereo not given in full) | 8.22% (inactive)
5 | CN(C)c1ccc(C(=O)NCCCCCCC(=O)NO)cc1 | -59.9% (inactive) and -86.2% (active) and -94.9% (active)
6 | Oc1c(I)cc(I)c2cccnc12 | -8.85% (inactive) and -77.3% (active)
7 | CC1CCC(NC(=O)N(CCCl)[NH2+][O-])CC1 (stereo not given) | 75.3% (inactive)
8 | O=C(O)[C@H]1CN(C/C=C/P(=O)(O)O)CCN1 | -6.53% (inactive)
9 | Nc1nc2c(c(=O)[nH]1)N(C=O)[C@@H](CNc1ccc(C(=O)N[C@@H](CCC(=O)O)C(=O)O)cc1)CN2 | 22.2% (inactive)
10 | NC(=O)N/N=C/c1ccc([N+](=O)[O-])o1 | -68.6% (inactive) and -50.1% (inactive)
11 | CC(=O)N(C)C1(c2ccccc2)CCN(CCC[C@]2(c3ccc(Cl)c(Cl)c3)CCCN(C(=O)c3ccccc3)C2)CC1 | -7.4% (inactive)
12 | COc1cc2c(cc1OC)[C@@H]1CC(=O)[C@@H](CC(C)C)CN1CC2 | 11.3% (inactive) and 8.82% (inactive)
13 | O=c1[nH]c2ccccc2c(=O)n1CCCN1CCN(c2ccccc2)CC1 | 11.8% (inactive)
14 | COc1ncc(-c2ccc3nccc(-c4ccnnc4)c3c2)cc1NS(=O)(=O)c1ccc(F)cc1F | -79.5% (active)
15 | O=C1CCC[C@@H]2[C@@H]3CCC[N+]4([O-])CCC[C@H](CN12)[C@@H]34 (stereo not given in full) | -1.57% (inactive)
16 | Cc1cc(OCCN2CCOCC2)nn1-c1ccc2ccccc2c1 | 13.6% (inactive)
17 | COc1cccc(Nc2ncnn3ccc(CN4CC[C@@H](N)[C@H](O)C4)c23)c1 | -86.2% (active)
18 | CC(C)CC(NC(=O)OCC1c2ccccc2-c2ccccc21)C(=O)O (stereo not given) | -4.74% (inactive)
19 | CCOc1ccc(N=C(C)Nc2ccc(OCC)cc2)cc1 | 3.11% (inactive)
20 | NC(N)=NCC1COC2(CCCCC2)O1 (stereo not given) | -1.54% (inactive)
21 | O=c1[nH]c(-c2ccc(C(F)(F)F)cc2)nc2c1CSCC2 | 29.4% (inactive)
22 | C[C@H]1O[C@H](O[C@H]2[C@H](O)[C@@H](O)[C@@H](O[C@H]3[C@H](O)[C@@H](O)[C@H](O)O[C@@H]3CO)O[C@@H]2CO)[C@H](O)[C@@H](O)[C@@H]1N[C@H]1C=C(CO)[C@@H](O)[C@H](O)[C@H]1O | 8.26% (inactive)
23 | CC(C)ON([C@@H](C(=O)NO)C(C)C)S(=O)(=O)c1ccc(-c2ccccc2)cc1 | -87.2% (active)
24 | O=[N+]([O-])c1cn2c(n1)OC[C@@H](OCc1ccc(OC(F)(F)F)cc1)C2 | -78.6% (active)
25 | CSc1ccc2c(c1)N(CCC1CCCCN1C)c1ccccc1S2 (stereo not given) | 31.1% (inactive) and -16.1% (inactive)
26 | CCN(CC)CCNC(=O)c1ccc(I)cc1 | 11.1% (inactive)
27 | O=C(O)c1ccc(NC(=O)[C@H](Cc2ccc(O)cc2)NC(=O)c2ccccc2)cc1 | 10.1% (inactive)

Row | SMILES | activity change, negative = inhibition
28 | O=c1c(-c2ccc(O)cc2)coc2c(C3O[C@H](CO)[C@@H](O)[C@H](O)[C@H]3O)c(O)ccc12 (stereo not given in full) | -5.75% (inactive)
29 | CCCC(CCC)C(=O)OC1C[C@H]2CC[C@@H](C1)[N+]2(C)C (stereo not given in full) | 9.62% (inactive)
30 | CCN(CC)CCCC(C)Nc1nc(C)cc(Nc2ccc3nc(C)cc(N)c3c2)n1 (stereo not given) | -14.9% (inactive)
31 | Nc1nc(=O)n([C@@H]2O[C@H](CO)[C@@H](O)[C@@H]2F)cc1I | 9.84% (inactive)
32 | COc1nc2ccc(Br)cc2cc1[C@@H](c1ccccc1)[C@@](O)(CCN(C)C)c1cccc2ccccc12 | 48% (inactive)
33 | CC(=O)O/N=C1/C(=O)N(Cc2cc(Cl)ccc2Cl)c2ccc(Cl)cc21 | -78.1% (active)
34 | CC[C@@H]1Cn2c(c3nc(-c4ccccc4)nc-3n(C)c2=O)N1 | 8.44% (inactive) and 12.6% (inactive)
35 | Nc1ncnc2c1ncn2CCOCP(=O)(O)O | 5.36% (inactive)
36 | O=C(NOCC1CC1)c1ccc(F)c(F)c1Nc1ccc(I)cc1Cl | 11.9% (inactive)
37 | C#Cc1cccc(Nc2ncnc3cc(OCCOC)c(OCCOC)cc23)c1 | -1.64% (inactive) and -10.5% (inactive)
38 | CC(=O)N1CCN(C)CC1 | 1.18% (inactive) and 9.84% (inactive)
39 | CC(=O)NC1[C@@H](O)OC(CO)[C@@H](O)[C@H]1O (stereo not given in full) | 16% (inactive)
40 | CC(=O)O[C@H]1C[C@@H](OC(C)=O)C(C)(C)C2C[C@@H](OC(C)=O)[C@]3(C)C(CC[C@@]4(C)[C@H](c5ccoc5)OC(=O)[C@H]5O[C@]543)[C@]21C (stereo not given in full) | 0.452% (inactive)
41 | COCCOc1ccc(N2CCN(CCn3ncc4c3nc(N)n3nc(-c5ccco5)nc43)CC2)cc1 | -6.85% (inactive)
42 | CC(C)(C)CC(C)(C)c1ccc(OCCOCC[N+](C)(C)Cc2ccccc2)cc1 | -84.1% (active) and 4.83% (inactive)
43 | O=C(O)[C@@H]1C[C@H]2C[C@@H](CCc3nn[nH]n3)CC[C@H]2CN1 | 15.6% (inactive)
44 | CCOc1cc2ncc(C#N)c(Nc3ccc(OCc4ccccn4)c(Cl)c3)c2cc1NC(=O)/C=C/CN(C)C | -78.7% (active)
45 | CCCNC(C)C(=O)Nc1c(C)csc1C(=O)OC (stereo not given) | 20% (inactive)
46 | CN1CCCC1c1cccnc1 (stereo not given) | 24.1% (inactive)
47 | C[C@]12CCC3c4ccc(O)cc4CCC3C1C[C@@H](O)[C@@H]2O (stereo not given in full) | -4.22% (inactive)
48 | CC(C)Cc1ccc([C@@H](C)C(=O)NS(C)(=O)=O)cc1 | 0.904% (inactive)
49 | CCC1(O)CC2CN(CCc3c([nH]c4ccccc34)C(C(=O)OC)(c3cc4c(cc3OC)N(C)C3C(O)(C(=O)OC)C(C(=O)OC)C5(CC)C=CCN6CCC43C65)C2)C1 (stereo not given) | -82.9% (active)
50 | C=C(C)[C@@H]1CC[C@]2(C(=O)O)CC[C@]3(C)[C@H](CC[C@@H]4[C@@]5(C)CC[C@H](OC(=O)CC(C)(C)C(=O)O)C(C)(C)[C@@H]5CC[C@]43C)[C@@H]12 | -18.2% (inactive)
51 | CCCCc1nc2ccn(CC(=O)N(C)C)c(=O)c2n1Cc1ccc(-c2ccccc2-c2nn[nH]n2)cc1 | 18.6% (inactive) and -0.527% (inactive)
52 | CCOC(=O)CSCCC1NC(C(=O)O)CS1 (stereo not given) | 6.06% (inactive) and 14% (inactive)
53 | CC[C@@H](C(=O)O)[C@@H]1O[C@@H]([C@@H](C)[C@H](O)[C@H](C)C(=O)[C@H](CC)[C@H]2O[C@]3(C=C[C@@H](O)[C@]4(CC[C@@](C)(C5CC[C@](O)(CC)[C@H](C)O5)O4)O3)[C@H](C)C[C@@H]2C)[C@@H](C)C[C@H]1C (stereo not given in full) | -82.4% (active)
54 | C[C@H](/C=C/[C@H](C)C(C)(C)O)[C@H]1CC[C@H]2/C(=C/C=C3C[C@@H](O)C[C@H](O)C3)CCC[C@]12C | 20.9% (inactive)

Row | SMILES | activity change, negative = inhibition
55 | CC(C)C[C@H](NC(=O)[C@H](Cc1ccccc1)NC(=O)c1cnccn1)B(O)O | -73.2% (active) and -72% (active)
56 | CC(C)C(NS(=O)(=O)c1ccc(-c2ccc(Br)cc2)cc1)C(=O)O (stereo not given) | 9.87% (inactive)
57 | CC(C)C1CCC(C(=O)N[C@@H](Cc2ccccc2)C(=O)O)CC1 (stereo not given in full) | -3.8% (inactive)
58 | Cc1cc(C)c2c(c1)[C@@H](N(Cc1cc(C(F)(F)F)cc(C(F)(F)F)c1)c1nnn(C)n1)CCCN2CC1CCC(C(=O)O)CC1 (stereo not given in full) | -80.5% (active)
59 | CCOc1ccccc1N=Nc1c(C)[nH]n(-c2nc(-c3ccccc3)cs2)c1=O | -0.237% (inactive)
60 | C=COCC(F)(F)F | 2.78% (inactive)
61 | Nc1nc(=S)c2[nH]cnc2[nH]1 | -77.5% (active)
62 | O=C(O)c1cc(=O)c2cccc(O)c2[nH]1 | -75.2% (active)
63 | O=C(CC(c1ccccc1)c1ccccc1)N1CCN(C(c2ccccc2)c2ccccc2)CC1 | 61.6% (inactive)
64 | C=C1C(=O)O[C@@H]2[C@H]3O[C@]3(C)CC/C=C(\C)CC[C@@H]12 | 6.15% (inactive)
65 | NC(=O)C1CCCN1C(=O)C(Cc1cnc[nH]1)NC(=O)C1CCC(=O)N1 (stereo not given) | 2.14% (inactive)
66 | NS(=O)(=O)c1cc2c(cc1Cl)NC=NS2(=O)=O | -6.64% (inactive) and 2.69% (inactive)
67 | Nc1ccccc1NC(=O)c1ccc(CNC(=O)OCc2cccnc2)cc1 | -0.731% (inactive) and 6.65% (inactive)
68 | CC1=NN(c2ccc(C(=O)O)cc2)C(=O)/C1=C\c1ccc(-c2cc(C)c(C)cc2[N+](=O)[O-])o1 | 27.1% (inactive)
69 | Cc1ccn(-c2cc(Cl)ccc2[C@@H](Oc2cc(-c3ccc(C[C@H](N)C(=O)O)cc3)nc(N)n2)C(F)(F)F)n1 | 16.1% (inactive)
70 | [Cl][Ru]([Cl])([Cl])[Cl].c1ccc2[nH]ncc2c1.c1ccc2[nH]ncc2c1 | 8% (inactive)
71 | CC(C)COC(=O)c1ccc(N)cc1 | 47.4% (inactive)
72 | N=C(N)S/C=C\C(=O)O | 28% (inactive)
73 | C=CC(C)(C)c1cc(/C=C/C(=O)c2ccc(O)cc2)c(OC)cc1O | 187% (inactive)
74 | C[C@@H](NCCc1ccc(O)cc1)[C@@H](O)c1ccc(O)cc1 | 24.4% (inactive)
75 | Cc1cc(C2CCCCC2)n(O)c(=O)c1 | -76.5% (active) and -74.6% (active) and -92.8% (active)
76 | COc1cc(O)cc([C@@H]2CC(=O)c3c(O)cc(O[C@@H]4O[C@H](CO)[C@@H](O)[C@H](O)[C@H]4O[C@@H]4O[C@@H](C)[C@H](O)[C@@H](O)[C@H]4O)cc3O2)c1 | 4.15% (inactive)
77 | CCCCCCCCCCCCCCCCCCc1ccc(C(=O)/C=C/C(=O)O)cc1 | 11.8% (inactive)
78 | Cc1nc2c(-c3cnc(N)nc3)nc(N3CCOCC3)nc2n1C(C)C | -14% (inactive)
79 | CC1CN(CCCn2c3ccccc3c3ccccc32)CC(C)N1 (stereo not given) | -30.6% (inactive)
80 | CC[C@]1(O)CC2CN(CCc3c([nH]c4ccccc34)[C@@](C(=O)OC)(c3cc4c(cc3OC)N(C=O)[C@H]3[C@@](O)(C(=O)OC)[C@H](OC(C)=O)[C@]5(CC)C=CCN6CC[C@]43[C@@H]65)C2)C1 (stereo not given in full) | -76.5% (active)
